High-throughput results from PubChem.
Sampled rows, rich in hits. Any-hit rate of the full collection: about 12%.
BAZ2B inh: BAZ2B (human) inhibition. Q9UIF8. AlphaScreen BAZ2B-H3K14Ac peptide displacement. Potency, µM (highest dose often 114 µM), for inactives: top-dose activity change, negative = inhibition, hits mostly inhibitors. hit rate 4.4% among 360,000; also: potency is read from the fitted curve at half-maximal effect; % is scaled to controls: 0 for no effect and ±100 for the full control effect; nearly all actives have a fitted effect of over 60% in size
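Inhibition is scored as reduced AlphaScreen emission. The BAZ2B/b-H3(5-23)K14Ac complex (50 nM each) in PBS pH 7.4, 0.01% Tween-20 meets compound (up to 110 uM) for 30 min at RT before bead addition.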
HP1b chromo inh: inhibitors of HP1-beta chromodomain binding to methylated histone tails; P83916; AlphaScreen HP1-beta / biotin-H3K9me3 peptide binding; Potency, µM (doses to about 114 µM), inactives show at the highest dose activity change, negative = inhibition, usual class: inhibitors; hit rate 0.56% among 390,000; AID 540317; also: potency is read from the fitted curve at half-maximal effect; nearly all actives have a fitted effect of over 70% in size
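Compound inhibition of the preformed complex between 50 nM HP1-beta and 50 nM biotinylated H3K9me3 peptide was read by AlphaScreen. Buffer was PBS pH 7.4 with 0.01% Tween-20. Incubations ran 30 min at room temperature, with 10 ug/mL donor/acceptor beads.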
PLK1 PBD inh: blocks phosphopeptide binding to human PLK1 polo-box domain; Plk1 PBD binding of FITC phosphopeptide, fluorescence polarization; Potency, µM, for the others: max response, negative = inhibition, most hits filed as inhibitors; hit rate 2.8% among 360,000; also: potency is read from the fitted curve at half-maximal effect; series mostly up to about 57 µM; % is scaled to controls: 0 for no effect and ±100 for the full control effect; nearly all actives have a fitted effect of over 65% in size
JMJD2A Tudor inh: blocks the human JMJD2A Tudor domain | AlphaScreen JMJD2A-Tudor / H3K4me3 peptide binding | O75164 | Potency, µM (series often up to 114 µM), for inactives: at the top dose activity change, negative = inhibition, hits mostly inhibitors | AID 504339 | hit rate 4.4% among 390,000; also: potency is read from the fitted curve at half-maximal effect; % is scaled to controls: 0 for no effect and ±100 for the full control effect; nearly all actives have a fitted effect of over 50% in size
Target sequence (O75164 whole entry, looked up, the tested form may be a part): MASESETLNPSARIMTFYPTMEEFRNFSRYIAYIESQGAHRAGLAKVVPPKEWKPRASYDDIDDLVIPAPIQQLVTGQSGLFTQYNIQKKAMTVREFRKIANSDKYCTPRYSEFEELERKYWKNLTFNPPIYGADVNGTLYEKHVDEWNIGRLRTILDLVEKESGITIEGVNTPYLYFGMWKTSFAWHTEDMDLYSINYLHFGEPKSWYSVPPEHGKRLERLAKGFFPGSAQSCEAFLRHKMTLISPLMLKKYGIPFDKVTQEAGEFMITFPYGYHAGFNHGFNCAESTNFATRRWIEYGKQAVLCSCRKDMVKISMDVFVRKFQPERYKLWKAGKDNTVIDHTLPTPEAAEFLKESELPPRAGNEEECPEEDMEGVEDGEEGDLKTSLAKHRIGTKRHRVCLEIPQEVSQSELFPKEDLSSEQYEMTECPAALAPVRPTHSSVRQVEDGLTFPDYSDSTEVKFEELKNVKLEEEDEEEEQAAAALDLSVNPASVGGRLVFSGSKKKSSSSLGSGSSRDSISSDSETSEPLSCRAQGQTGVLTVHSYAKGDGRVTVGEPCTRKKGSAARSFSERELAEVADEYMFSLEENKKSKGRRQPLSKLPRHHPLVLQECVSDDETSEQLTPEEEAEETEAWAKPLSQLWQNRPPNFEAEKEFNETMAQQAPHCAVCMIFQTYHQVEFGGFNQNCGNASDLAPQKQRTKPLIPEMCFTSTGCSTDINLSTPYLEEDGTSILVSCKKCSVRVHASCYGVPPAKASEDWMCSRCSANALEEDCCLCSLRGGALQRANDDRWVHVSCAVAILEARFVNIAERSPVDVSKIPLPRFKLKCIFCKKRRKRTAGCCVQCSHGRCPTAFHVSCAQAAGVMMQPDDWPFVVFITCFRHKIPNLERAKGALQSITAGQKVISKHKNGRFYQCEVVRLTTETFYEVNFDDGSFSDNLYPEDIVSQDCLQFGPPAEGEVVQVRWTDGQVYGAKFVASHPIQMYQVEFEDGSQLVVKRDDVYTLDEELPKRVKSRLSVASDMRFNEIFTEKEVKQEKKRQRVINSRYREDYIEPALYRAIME
G9a block: blocks human histone lysine methyltransferase G9a | Potency, µM (titrated, usually from 102 µM), for the others: top-dose activity, negative = inhibition, actives largely listed as inhibitors | hit rate 8.8% among 350,000 | G9a H3K9 monomethylation, AlphaScreen, 2 h | Q96KQ7; also: potency is read from the fitted curve at half-maximal effect; % is scaled to controls: 0 for no effect and ±100 for the full control effect; nearly all actives have a fitted effect of over 75% in size
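Readings reflect AlphaScreen signal from monomethyl-H3K9 antibody detection. HMT at 20 nM; substrate b-H3K9 500 nM; cofactor SAM 20 uM; 2 h RT reaction; compounds tested as titrations in qHTS with 15 min preincubation.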
PI5P4Ka inh: blocks human PI5P4K alpha kinase activity; max response, %; P48426; PI5P4Kalpha enzyme, ADP-Glo luminescence, 60 min; hits give low values; hit rate 1.2% among 330,000; active = max response of -50% or lower; inconclusive = between -30% and -50%; inactive = -30% or higher; also: value at the top dose of about 77 µM; % is scaled to controls: 0 for no effect and ±100 for the full control effect
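Controls without substrate or without enzyme flank wells where PI5P4Kalpha converts substrate using 5 microM ATP (final). Incubation lasts 60 minutes at room temperature; ADP formed is read by ADP-Glo luminescence.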
* = called active by the depositor; [ ] = dose if it differs, or a comment. Unless noted, calls follow the shape of the dose curve; as a rule, active = well fitted curve in the direction sought with a large enough effect; inconclusive = small, poorly fitted or top-dose-only effect, or another doubt; inactive = no such curve, though single readings can be large; an effect the other way counts as inactive or inconclusive.

O=C(O)CCN1/C(=C/C=Nc2ccccc2)Oc2ccccc21 was read as HP1b chromo inh 28%, PLK1 PBD inh 4%, JMJD2A Tudor inh 56µM*, G9a block inconclusive and PI5P4Ka inh -9.
For O=C1/C(=C/c2ccccc2)SC(=S)N1C1CCS(=O)(=O)C1 (stereo not drawn) the results were BAZ2B inh -18%, HP1b chromo inh 11%, PLK1 PBD inh -6%, JMJD2A Tudor inh 6%, G9a block inconclusive and PI5P4Ka inh 1.
For Cc1ccccc1NC(=O)CSc1nnc(CNC(=O)c2ccco2)n1C the results were BAZ2B inh 6%, HP1b chromo inh 39%, PLK1 PBD inh 2%, JMJD2A Tudor inh -2%, G9a block -2% and PI5P4Ka inh -3.
`Cc1ccc(S(=O)(=O)Nc2ccccc2C(=O)OC(C)C(=O)Nc2ccc3ccccc3c2)cc1[N+](=O)[O-]` (stereo not drawn) gave BAZ2B inh -38%, HP1b chromo inh -1%, PLK1 PBD inh -5%, JMJD2A Tudor inh -30%, G9a block 50µM* and PI5P4Ka inh -7.
For Cc1ccc([N+](=O)[O-])c(Oc2ncnc3c2oc2ccccc23)c1 the results were BAZ2B inh -3%, HP1b chromo inh 26%, JMJD2A Tudor inh -12% and G9a block -16%[59 µM].
COc1cc(OC)cc(C(=O)OCCCOC(=O)c2cc(OC)cc(OC)c2)c1 was read as BAZ2B inh 0%, HP1b chromo inh 57%, PLK1 PBD inh -8%, JMJD2A Tudor inh 8%, G9a block -2% and PI5P4Ka inh 26.
COCCCN1C(=O)C(O)=C(C(=O)c2ccc(C)o2)C1c1cccc(Br)c1 (stereo not drawn) was read as BAZ2B inh -34%, HP1b chromo inh 27%, PLK1 PBD inh -3%, JMJD2A Tudor inh 89µM* and G9a block -35%[59 µM].
For Cc1ccc(S(=O)(=O)N2C[C@@H](C)[C@]3(C2)[C@H](O)[C@H](OC(=O)NC2CC2)C[C@H]2C(=O)N(c4ccccc4)C(=O)[C@H]23)cc1 the results were PLK1 PBD inh inconclusive and PI5P4Ka inh -2.
Screening CO/N=C/C(=N\Nc1ccc(OC)cc1)C(=O)c1ccc(F)cc1 returned BAZ2B inh -6%, HP1b chromo inh -14%, PLK1 PBD inh 24µM*, JMJD2A Tudor inh -20%[11.4 µM], G9a block 16% and PI5P4Ka inh 6.
`Cc1ccc(CCN2CCN=C2Nc2ccccc2)cc1` gave BAZ2B inh 8%, HP1b chromo inh 24%, PLK1 PBD inh -25%, JMJD2A Tudor inh -12%, G9a block 3%[2.33 µM] and PI5P4Ka inh 3.
COc1ccc(OC)c2c(C)cc(N3CCN(C(=O)c4ccc(C)cc4)CC3)nc12 was read as BAZ2B inh 50µM*, HP1b chromo inh -36%, PLK1 PBD inh -4%, JMJD2A Tudor inh inconclusive, G9a block inconclusive and PI5P4Ka inh 0.
COc1cc(N2CCCC2)c(OC)cc1/C=C(/C#N)c1cccc(F)c1 was read as BAZ2B inh 22µM*, HP1b chromo inh inconclusive, PLK1 PBD inh 11%, JMJD2A Tudor inh 20µM*, G9a block inconclusive and PI5P4Ka inh 17.
COc1ccc(NCc2ccsc2)cc1 was read as BAZ2B inh 18µM*, HP1b chromo inh -19%, PLK1 PBD inh -4%, JMJD2A Tudor inh 56µM*, G9a block 35µM* and PI5P4Ka inh 4.
For CCOC(=O)c1sc(C)nc1C1CCN(C(=O)OCC)CC1 the results were BAZ2B inh -6%, HP1b chromo inh -8%, PLK1 PBD inh inconclusive, JMJD2A Tudor inh 2%, G9a block 45µM* and PI5P4Ka inh 8.
`Cc1cccc(N=Nc2c(C)nn(-c3ccccc3)c2N)c1C` gave BAZ2B inh 18µM*, HP1b chromo inh inconclusive, PLK1 PBD inh 6%, JMJD2A Tudor inh 25µM*, G9a block 10µM* and PI5P4Ka inh 31.
Screening CCOc1ccc(NC(=O)c2cc(=O)c3cc(CC)ccc3o2)cc1 returned BAZ2B inh -7%, HP1b chromo inh 21%, JMJD2A Tudor inh -25% and G9a block -6%[59 µM].
Screening O=C(Nc1c(Cl)cc([N+](=O)[O-])cc1Cl)c1cc(Cl)cc(Cl)c1O returned HP1b chromo inh -6% and JMJD2A Tudor inh inconclusive.
Screening Cc1ccc(C(C)C)c(OCc2nn(CC(=O)c3ccc(Cl)cc3)c3[n+]2CCCCC3)c1 returned BAZ2B inh -10%, HP1b chromo inh -4%, PLK1 PBD inh -5%, JMJD2A Tudor inh -29%, G9a block -3% and PI5P4Ka inh 41.
O=C1C(=O)N(CCCO)C(c2ccc(Br)cc2)/C1=C(\O)c1ccc(Br)cc1 (stereo not drawn) was read as BAZ2B inh -8%, HP1b chromo inh 24%, PLK1 PBD inh -9%, JMJD2A Tudor inh -20%, G9a block inconclusive and PI5P4Ka inh -2.
`O=C(O)c1ccc2c(=O)n(-c3ccc(F)c(Cl)c3)c(=S)[nH]c2c1` gave BAZ2B inh -2%, HP1b chromo inh 7%, PLK1 PBD inh -10%, JMJD2A Tudor inh -7%, G9a block inconclusive and PI5P4Ka inh -7.
Screening CCc1ccccc1NC(=O)c1sc2nc3n(c(=O)c2c1C)CCC3 returned BAZ2B inh -31%, HP1b chromo inh 28%, JMJD2A Tudor inh -23% and G9a block -29%[59 µM].
`Cc1cccc(-c2nc3nc(C)cc(NC(C)c4ccccc4)n3n2)c1` (stereo not drawn) gave BAZ2B inh -17%, HP1b chromo inh 23%[57 µM], JMJD2A Tudor inh -25% and G9a block -16%[59 µM].
Screening CNc1nc(-c2ccoc2)nc2ccccc12 returned G9a block 3%[0.501 µM].
O=C(O)c1ccc2c3n(nc2c1)-c1ccc(Cl)cc1CO3 was read as BAZ2B inh inconclusive, HP1b chromo inh 27%, PLK1 PBD inh -12%, JMJD2A Tudor inh -15%, G9a block 50µM* and PI5P4Ka inh inconclusive.
For O=C(CCc1ccco1)CCc1ccco1 the results were HP1b chromo inh inconclusive, PLK1 PBD inh -13%, JMJD2A Tudor inh 56µM* and PI5P4Ka inh -26.
COc1cc(C(=O)NC2CC(=O)N(c3cccc(F)c3)C2)cc(OC)c1OC (stereo not drawn) was read as BAZ2B inh 3%, HP1b chromo inh 26%, JMJD2A Tudor inh -8% and G9a block 12%[59 µM].
For COc1ccc(CCNC(=O)CSc2ccc(-c3ccco3)nn2)cc1 the results were BAZ2B inh inconclusive, HP1b chromo inh 16%, PLK1 PBD inh -20%, JMJD2A Tudor inh -26%, G9a block -51% and PI5P4Ka inh -8.
`Cn1ccnc1SCc1ccc(Cl)cc1Cl` gave BAZ2B inh -13%, HP1b chromo inh 8%, PLK1 PBD inh -3%, JMJD2A Tudor inh inconclusive, G9a block 8.9µM* and PI5P4Ka inh 3.
